# Values joined by “and” are separate entries in the source; they are usually repeats but may differ in a detail not shown here. Equal values may be shown once. ± gives the standard deviation of the averaged measurements.
# Tested on: SUM149
# Experiment: percent difference in area under dose-response curve of relative cell number, RPMI vs HPLM; higher = drug relatively more effective in HPLM than RPMI (negative = less effective in HPLM)
# Conditions: treatment time: 72 h; dose range: 10-point, 1 nM to 20 µM; media compared: RPMI vs HPLM
row,Structure (SMILES),percent difference in area under dose-response curve
1,Nc1nc(F)nc2c1ncn2[C@@H]1O[C@H](COP(=O)(O)O)[C@@H](O)[C@@H]1O [Fludarabine_Phosphate],-16.9%
2,O=C1c2c(O)ccc(O)c2C(=O)c2c(NCCNCCO)ccc(NCCNCCO)c21 [Mitoxantrone],-23.7%
3,O=C(NCC1(c2nc(-c3ccccc3)cs2)CCOCC1)c1cccc(-c2noc(C(F)(F)F)n2)c1,0.481%
4,CC(C)c1cc(-c2n[nH]c(=O)n2-c2ccc3c(ccn3C)c2)c(O)cc1O [Ganetespib],-31.8%
5,COc1ccc(-c2ccc3c(N4CCOCC4)nc(N4C[C@@H](C)O[C@@H](C)C4)nc3n2)cc1CO,-2.21%
6,C=CCNC1=C2C[C@@H](C)C[C@H](OC)[C@H](O)[C@@H](C)/C=C(\C)[C@H](OC(N)=O)[C@@H](OC)/C=C\C=C(/C)C(=O)NC(=CC1=O)C2=O,-27.6% and -16.3%
7,C=C1/C(=C\C=C2/CCC[C@]3(C)[C@@H]([C@H](C)/C=C/[C@H](C)C(C)C)CC[C@@H]23)C[C@@H](O)C[C@@H]1O [Doxercalciferol],-7.1%
8,CC(C)C[C@H](NC(=O)CNC(=O)c1cc(Cl)ccc1Cl)B1OC(=O)C(CC(=O)O)(CC(=O)O)O1,-1.48%
9,CCCCC[C@H](CC(=O)NO)C(=O)N[C@H](C(=O)N1CCC[C@H]1CO)C(C)C [Actinonin],1.68%
10,CC(=O)N1CCN(c2ccc(OCC3COC(Cn4ccnc4)(c4ccc(Cl)cc4Cl)O3)cc2)CC1 (stereo unspecified) [Ketoconazole],-8.22%
11,CN(c1ncccc1CNc1nc(Nc2ccc3c(c2)CC(=O)N3)ncc1C(F)(F)F)S(C)(=O)=O,-16.2%
12,COc1ncc(-c2ccc3nccc(-c4ccnnc4)c3c2)cc1NS(=O)(=O)c1ccc(F)cc1F,-12.4%
13,COc1cccc2c1C(=O)c1c(O)c3c(c(O)c1C2=O)C[C@@](O)(C(C)=O)C[C@@H]3O[C@H]1C[C@H](N)[C@H](O)[C@H](C)O1 [Daunorubicin_HCl],-26.8%
14,Cc1nc(=O)c2cc(CN(C)c3ccc(C(=O)N[C@@H](CCC(=O)O)C(=O)O)s3)ccc2[nH]1 [Raltitrexed],0.127 ± 13%
15,C=CC(=O)Nc1cc(Nc2nccc(-c3cn(C)c4ccccc34)n2)c(OC)cc1N(C)CCN(C)C,1.9%
16,O=C(NC1CCNCC1)c1n[nH]cc1NC(=O)c1c(Cl)cccc1Cl,-11.2%
17,COC1=CC(c2cc3ccccc3[nH]2)=N/C1=C\c1[nH]c(C)cc1C [Obatoclax_mesylate],-8.47%
18,Oc1cccc(-c2nc(N3CCOCC3)c3oc4ncccc4c3n2)c1,3.18%
19,COCC[n+]1c2c(n(Cc3cnccn3)c1C)C(=O)c1ccccc1C2=O,15.7%
20,COc1cc(Nc2c(C#N)cnc3cc(OCCCN4CCN(C)CC4)c(OC)cc23)c(Cl)cc1Cl [Bosutinib],7.19%
21,Cc1cn(-c2cc(NC(=O)c3ccc(C)c(Nc4nccc(-c5cccnc5)n4)c3)cc(C(F)(F)F)c2)cn1 [Nilotinib],-3.16%
